# According to ChEMBL document CHEMBL4513216, “Probing the Open Global Health Chemical Diversity Library for Multistage-Active Starting Points for Next-Generation Antimalarials” (ACS Infect Dis, 2020):
# About 2,700 (4%) of roughly 68,000 compounds showed an effect of 50% or more. The list comes from a sample in which strong results are over-represented; it also holds similar structures and randomly drawn compounds.
# System: Plasmodium berghei
# Assay: Screen against P. berghei liver stage (PbLuc), transformed with Luciferase, at 2uM
# Format: functional, HepG2
# Conditions: tested at 2 uM
row,Compound,INHIBITION [%]
1,Cc1nn(CCC#N)c(C)c1CCC(=O)N(C(C)C)C1CC1,52.6
2,N#Cc1ccc(N2CCCC3(CCC(=O)N3CC3CC3)CC2)nc1 (stereo not given),-16.78
3,COc1ccc2c(c1)CN(Cc1nc3c(cnn3C)c(=O)[nH]1)CC2,27.55
4,O=C(C1CNCCO1)N1CCC(c2cc(N3CCCC3)ncn2)CC1 (stereo not given),37.15
5,CC(=O)N1CCC(C(=O)c2cc(C)cnc2N)CC1,27.16
6,CCN(CC)c1ncc2c(c1C(=O)O)CCN(C1CCOC1)C2 (stereo not given),24.51
7,CC(C)NC(=O)[C@@H]1C[C@@H](N)CN1C(=O)c1cc2c([nH]c1=O)CCCC2,31.65
8,CC(C)NC(=O)c1nnn(-c2ccccc2)c1C1CC1,2.31
9,Cc1ccc(CN(Cc2ccccn2)C(=O)C2CCCCCN2C)s1 (stereo not given),-42.41
10,Cc1cc(C)cc(NC(=O)N(CCC#N)CCCN(C)C)c1,53.81
11,CC(O)c1cnn(-c2ccccc2)c1 (stereo not given),23.06
12,O=C(NCCn1cccc1)C1CCN(C2CCCCC2)CC1,10.72
13,Cc1ocnc1C(=O)N(C)[C@@H]1CC[C@@H](n2ccnc2C)[C@@H]1O,-12.75
14,Cc1cccc(-n2nc(CC(C)C)nc2CCC(=O)N(C)C)c1,8.13
15,COc1ccc(S(=O)(=O)NCCCc2nnc3nc(C)cc(C)n23)cc1,12.7
16,Cc1ccccc1CN(CCN(C)C)Cc1ccc(C(=O)O)cc1,34.07
17,COc1ccc(Cl)cc1C(C(=O)O)N(C)Cc1ccon1 (stereo not given),-35.07
18,CC(C)c1nnc2n1CCN(C(=O)c1ccc(Cn3cccc3)cc1)C2,15.08
19,CNC(=O)[C@H]1C[C@H]2CN(Cc3cccc(C)c3)C[C@@H]1O2,14.09
20,CC(=O)N1CCn2c(nnc2C2CCCCN2Cc2ccccc2Cl)C1 (stereo not given),-46.48
21,Cc1ccnc(NC(=O)C2CCCO2)c1 (stereo not given),23.39
22,CN(C)c1ncccc1CNc1cc(N2CCCC2CO)ncn1 (stereo not given),-1.02
23,O=S1(=O)C[C@@H]2[C@H](C1)N(Cc1ccc3ccccc3c1)CCN2CC1CC1,20.91
24,CN(Cc1ccccc1)C1(C(=O)NCC(N)=O)Cc2ccccc2C1,6.39
25,c1cc(-c2cnccn2)cc(-c2ccn(CCN3CCCCC3)n2)c1,11.33
26,CS(=O)(=O)NCCCn1ccc2ccccc21,24.23
27,CN(Cc1ccc(Cl)s1)C(=O)c1ccccc1OCC(N)=O,54.75

row,Compound,INHIBITION [%]
1,Cc1nn(C)c(N2CCOCC2)c1CNCc1ccnc(N(C)C)c1,17.11
2,Fc1ccc(CNc2ccccc2Cn2cncn2)cc1,32.93
3,COCC(=O)N1CCCN(Cc2c(C)nc3ccc(Cl)cn23)CC1,12.43
4,CCN1CC(COC(=O)c2ccc(Br)cc2F)CC1=O (stereo not given),17.86
5,Cc1nc(-c2ccccc2)nc2c1CCN(Cc1nccn1C)CC2,3.18
6,CCc1ncc(C(=O)N2CCN(C(=O)COc3ccccc3)CC2)cn1,-28.5
7,Cc1occc1C(=O)NCC(O)c1ccc(Cl)s1 (stereo not given),43.44
8,Cc1ccc(-c2nnc(CN3CCOC(Cn4cncn4)C3)o2)cc1 (stereo not given),51.46
9,CSCC(=O)N1CCCN(c2ccccc2C)CC1,2.91
10,Cc1n[nH]c(C2CN(CC(=O)NCc3cccs3)CCO2)n1 (stereo not given),34.42
11,CCn1c(CN2CCN(C(=O)C3CCC3)CC2)nc2c(F)cccc21,10.22
12,COCCNS(=O)(=O)c1ccc(Cl)c(C(=O)N(C)Cc2ccsc2)c1,13.76
13,Cc1csc(CN2CC[C@H]3C[C@H](c4nc(C)no4)O[C@@H]3C2)n1,18.32
14,Cc1nc(CO[C@H]2CN(C(=O)c3cccn3C)[C@@H]3COC[C@H]23)cs1,36.75
15,Cc1cncc(C(=O)N2CCC3(CCCN(c4nncs4)C3)C2)c1 (stereo not given),-39.92
16,Cn1cc(C(=O)CC2CCCN2C(=O)c2cccc3ncccc23)cn1 (stereo not given),51.19
17,CCOc1ncnc2c1CCN(C(=O)CN(C)C)CC2,19.49
18,CCS(=O)(=O)N1C[C@H]2CN(c3cnn(C)c3)C(=O)[C@H]2C1,-33.15
19,Cn1cc(CN2CCC[C@]3(C[C@H](Oc4ncccc4F)CO3)C2)cn1,20.01
20,CN(C)CCN1CCO[C@@H]2CN(C(=O)Cc3ccsc3)CC[C@@H]2C1,-19.51
21,CC(C)=CCN1C[C@@H]2CC[C@H]1CN(S(=O)(=O)c1cccnc1)C2,54.75
22,CCN(Cc1c(F)cccc1Cl)c1cc(C2CCNCC2)nc(C)n1,23.76
23,CN(C)S(=O)(=O)NC1CCCc2c1cnn2-c1ccc(C(C)(C)C)cc1 (stereo not given),75.11
24,CCc1nc(CCNC(=O)NC2CC(=O)N(C(C)(C)C)C2)cs1 (stereo not given),3.62
25,CN(C)CCCNC(=O)c1cnc(Cc2ccc(F)cc2)s1,-12.27
26,Cc1ccc2nc(CSCC(=O)Nc3nnc(C(C)C)s3)cc(=O)n2c1,-3.16
27,CS(=O)(=O)CCCC(=O)Nc1cc(-c2cccc(F)c2F)n[nH]1,-5.98

row,Compound,INHIBITION [%]
1,Cc1ccc2c(ccn2CCC(=O)O)c1,-7.01
2,CCc1nc(C)c(C(=O)NCC2COc3cc(OC)ccc3C2)o1 (stereo not given),76.56
3,O=C(NCCOCCO)c1cccnc1Oc1ccc(Cl)cc1,21.75
4,O=C(c1cnc(-c2cccnc2)nc1)N1CCC(c2ccncc2)CC1,-70.5
5,Cc1nccn1C1CCCN(C(=O)c2cc3ccccc3[nH]2)C1 (stereo not given),-43.41
6,Cc1cc(F)ccc1NC(=O)Cn1cc(C(=O)O)ccc1=O,55.39
7,Cn1cc(CN2CCc3c(CNC(=O)C4CC4)cncc3C2)cn1,-5.13
8,CCN1CCC(CC(=O)NCCc2nc(C)cc(C)n2)CC1,3.4
9,CCCc1cc(CNc2cc(CCC)nc3ccnn23)on1,-15.75
10,CCN(CC)c1ncc(Cl)c(C(=O)NC2CCC(O)CC2)n1 (stereo not given),-2.22
11,NC(=O)C1CN(C(=O)Nc2ccccc2SC(F)(F)F)CCO1 (stereo not given),-20.93
12,CC(C)N1CCC(N2CCOC3(CCCC3)C2)C1=O (stereo not given),-0.75
13,COCCN1CCC(NCc2c(F)cccc2F)C1 (stereo not given),28.54
14,CC(=O)N1CCC(CCNC(C)Cc2ccc(F)cc2)CC1 (stereo not given),63.1
15,CC(C)c1cc(NC2CCN(C(=O)N3CCCC3)CC2)ncn1,52.98
16,CN(Cc1cc(F)ccc1C#N)CC(C)(CO)CO,55.36
17,Cc1cc(NC(=O)CN2CCC(N(C)Cc3ncc(C)o3)C2)n(C)n1 (stereo not given),57.11
18,O=C1C(NS(=O)(=O)c2cccc(F)c2)CCN1Cc1ccccc1 (stereo not given),54.29
19,CCS(=O)(=O)NC1CCCN(c2ccc(F)cc2C)C1=O (stereo not given),-13.11
20,Cc1ccc(N2CCC(N3C[C@@H](CN(C)C)[C@@H](CO)C3)CC2)cc1,27.85
21,CC(C)NC(=O)CNC(=O)C12CCC(=O)N1c1cc(Cl)ccc1S2 (stereo not given),62.51
22,O=C(c1cnccn1)N1C[C@@H](OCc2cccnc2)[C@H]2OCCC[C@H]21,-39.95
23,CC(C)CCN(C(=O)c1cc2c([nH]c1=O)CCCC2=O)C1CC1,0.12
24,Cc1c(CCC(=O)N2CCCC2c2ccnc(N(C)C)c2)cnn1C (stereo not given),24.13
25,N#Cc1ccc(C(=O)N2CC[C@H]3[C@@H]2CCC(=O)N3c2cccnc2)cc1,-11.44
26,COc1ccc(CN2C[C@H]3CCC[C@@H](CN(C)C4CC4)[C@H]3C2)cn1,0.42
27,Cc1nc(CCN)cc(N2CCCN(C(=O)c3ccco3)CC2)n1,54.3

row,Compound,INHIBITION [%]
1,O=C(NCC1CC1)[C@H]1C[C@@H]2CCN(CCc3ccccc3)C[C@H]2O1,25.4
2,Cn1nccc1C(=O)Nc1cc(C(F)(F)F)c[nH]c1=O,-27.71
3,O=C(c1cnc(-c2cccs2)s1)N1CCCC(n2ccnc2)C1 (stereo not given),64.16
4,CC(C)=CCN1CCN(S(=O)(=O)c2cn(C)cn2)[C@H]2CS(=O)(=O)C[C@H]21,50.98
5,CCn1cc(Cl)c(C(=O)Nc2ccc3c(c2)C(C)(C)C(=O)N3C)n1,14.61
6,Cc1cc(C)n(Cc2cc(C(=O)N3CCCC3c3ccccn3)n[nH]2)n1 (stereo not given),-15.08
7,CCc1ccc(C(=O)N2CCCN(Cc3csc(CC)n3)CC2)o1,50.61
8,Cn1cccc1C(=O)NC[C@H]1C[C@@H]2CN(C(=O)c3ccno3)C[C@H]2O1,50.32
9,CCn1[nH]c(C)c2c(C(F)(F)C(F)(F)F)cc(=O)nc1-2,1.01
10,CCc1nc(C(=O)N2CCCCC2)nn1-c1ccccc1Cl,-41.76
11,CCOC(=O)CNC(=O)N1CCOC(CCc2ccccc2)C1 (stereo not given),-18.39
12,O=C1CCC[C@]2(CN(S(=O)(=O)N3CCCCC3)C[C@H]2c2cccnc2)N1,-0.64
13,CCS(=O)(=O)N1Cc2c(Cn3cccc3)nn(C(C)C)c2C1,-24.79
14,CC(C)N1CCCn2nc(C(=O)NCCc3ccccn3)cc2C1,-31.6
15,CN(C)S(=O)(=O)N1CCOC(c2cccc(-c3cncnc3)n2)C1 (stereo not given),-12.93
16,COC(=O)C1CCN(C(=O)c2nnc3ccc(Cl)cc3n2)CC1,24.52
17,CN(C)C(=O)N1CC[C@@H](O)[C@@H]1Cc1ccccc1,48.52
18,CCOc1ccccc1N1CCN(C(=O)NCc2cc[nH]n2)CC1,56.02
19,Fc1ccc(-c2cnc(C3CCNCC3)cn2)cc1,14.8
20,Cn1ccc2ccnc(CC3CN(C(=O)c4cscn4)C3)c21,52.82
21,Cc1ccc(-c2noc([C@@H]3C[C@H](NC(=O)CC(C)(C)C)CN3C)n2)cc1,29.3
22,Cc1nc(C)n(CC2CCCCN2CCC(=O)Nc2cc(C)on2)n1 (stereo not given),-14.71
23,CSCC(=O)N1CCCC1c1noc(C2CC2)n1 (stereo not given),27.44
24,CCCN(CC)C(=O)c1cc(Cn2c(C)nc3ccccc32)[nH]n1,38.75
